Assay results from PubChem BioAssay AID1159580 (chemical genetic matrix, 2015).
The campaign covered roughly 5,500 compounds. About 2,000 (36%) were called active. About 18% were inconclusive and are not listed. No stated cut-off is given here; in the data, active means normalized growth mostly below about 0.91 (no sharp cut-off); inconclusive means no clear call, values can overlap the other calls; inactive means mostly above about 0.92. Some of the results follow.

Assay: chemical genetic growth profiling, strain panel (AID 1159580);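 further: tested at 20 µM; growth read once vehicle control cultures reached saturation at 30 °C; 1 = growth at the plate median or of vehicle wells; lower values mean less growth of the strain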
Settings: growth OD
[1] = S. cerevisiae deletion strains, locus YBR229C, strain ROT2, hits give low values
[2] = S. cerevisiae deletion strains, locus YDL101C, strain DUN1, hits give low values
[3] = S. cerevisiae deletion strains, locus YJR043C, strain POL32, hits give low values
[4] = S. cerevisiae deletion strains, locus YJR075W, strain HOC1, hits give low values
[5] = S. cerevisiae deletion strains, locus YLR039C, strain RIC1, hits give low values
[6] = S. cerevisiae deletion strains, locus YLR262C, strain YPT6, hits give low values
[7] = S. cerevisiae deletion strains, locus YMR263W, strain SAP30, hits give low values
[8] = S. cerevisiae deletion strains, locus YMR307W, strain GAS1, hits give low values
[9] = S. cerevisiae deletion strains, locus YNL153C, strain GIM3, hits give low values
[10] = S. cerevisiae deletion strains, locus YPL055C, strain LGE1, hits give low values
[11] = S. cerevisiae deletion strains, locus YPL241C, strain CIN2, hits give low values

Measured: normalized growth

CC12CCC(O)CC1CCC1C2[C@H](O)CC2(C)C(C3=CC(=O)OC3)CCC12O (some centres not stated)
inactive: S. cerevisiae deletion strains, locus YBR021W, strain FUR4, hits give low values 1.02 | [1] 1.03 | S. cerevisiae deletion strains, locus YCL029C, strain bik1, hits give low values 1.01 | S. cerevisiae deletion strains, locus YDL035C, strain GPR1, hits give low values 1.07 | S. cerevisiae deletion strains, locus YDL074C, strain BRE1, hits give low values 1.08 | [2] 1.02 | S. cerevisiae deletion strains, locus YDL185W, strain tfp1, hits give low values 0.995 | S. cerevisiae deletion strains, locus YDL192W, strain arf1, hits give low values 1.01 | S. cerevisiae deletion strains, locus YDR101C, strain arx1, hits give low values 1.02 | S. cerevisiae deletion strains, locus YDR162C, strain NBP2, hits give low values 1.03 | S. cerevisiae deletion strains, locus YDR318W, strain mcm21, hits give low values 0.998 | S. cerevisiae deletion strains, locus YDR388W, hits give low values 0.983 | S. cerevisiae deletion strains, locus YDR502C, strain sam2, hits give low values 1 | S. cerevisiae deletion strains, locus YER110C, hits give low values 0.988 | S. cerevisiae deletion strains, locus YER155C, strain BEM2, hits give low values 1.01 | S. cerevisiae deletion strains, locus YER167W, strain BCK2, hits give low values 1.04 | S. cerevisiae deletion strains, locus YGL078C, strain dbp3, hits give low values 1 | S. cerevisiae deletion strains, locus YGL086W, strain mad1, hits give low values 0.992 | S. cerevisiae deletion strains, locus YGL248W, strain PDE1, hits give low values 1.02 | S. cerevisiae deletion strains, locus YGR135W, strain pre9, hits give low values 0.976 | S. cerevisiae deletion strains, locus YGR252W, strain gcn5, hits give low values 0.954 | S. cerevisiae deletion strains, locus YHR079C, strain IRE1 (second series), hits give low values 0.992 | S. cerevisiae deletion strains, locus YHR094C, strain hxt1, hits give low values 0.984 | S. cerevisiae deletion strains, locus YHR129C, strain ARP1, hits give low values 1.02 | S. cerevisiae deletion strains, locus YHR200W, strain rpn10, hits give low values 0.999 | S. cerevisiae deletion strains, locus YIL066C, strain RNR3, hits give low values 1.04 | S. cerevisiae deletion strains, locus YIL073C, strain SPO22, hits give low values 1.06 | S. cerevisiae deletion strains, locus YIL125W, strain kgd1, hits give low values 0.996 | S. cerevisiae deletion strains, locus YIR030C, strain dcg1, hits give low values 0.986 | S. cerevisiae deletion strains, locus YJL095W, strain BCK1, hits give low values 1.03 | S. cerevisiae deletion strains, locus YJL134W, strain LCB3, hits give low values 1.01 | S. cerevisiae deletion strains, locus YJL168C, strain set2, hits give low values 0.992 | S. cerevisiae deletion strains, locus YJL187C, strain SWE1 (second series), hits give low values 1.01 | [3] 1.06 | [4] 1.03 | S. cerevisiae deletion strains, locus YKL009W, strain mrt4, hits give low values 1.06 | S. cerevisiae deletion strains, locus YKL068W, hits give low values 1 | S. cerevisiae deletion strains, locus YKL085W, strain MDH1 (second series), hits give low values 1 | S. cerevisiae deletion strains, locus YKL085W, strain MDH1, hits give low values 1 | S. cerevisiae deletion strains, locus YKL190W, strain CNB1, hits give low values 1.02 | S. cerevisiae deletion strains, locus YKR001C, strain vps1, hits give low values 1.01 | [5] 1.1 | S. cerevisiae deletion strains, locus YLR058C, strain SHM2, hits give low values 1.03 | S. cerevisiae deletion strains, locus YLR102C, strain apc9, hits give low values 0.994 | [6] 1.16 | S. cerevisiae deletion strains, locus YLR268W, strain sec22, hits give low values 1.01 | S. cerevisiae deletion strains, locus YLR371W, strain rom2, hits give low values 0.991 | S. cerevisiae deletion strains, locus YLR418C, strain cdc73, hits give low values 0.957 | S. cerevisiae deletion strains, locus YML016C, strain PPZ1, hits give low values 1.02 | S. cerevisiae deletion strains, locus YML032C, strain rad52, hits give low values 1 | S. cerevisiae deletion strains, locus YML124C, strain tub3, hits give low values 1 | S. cerevisiae deletion strains, locus YMR078C, strain ctf18, hits give low values 1 | S. cerevisiae deletion strains, locus YMR223W, strain ubp8, hits give low values 0.983 | [7] 1.02 | [8] 1.08 | S. cerevisiae deletion strains, locus YNL067W, strain RPL9B, hits give low values 1.01 | [9] 1.03 | S. cerevisiae deletion strains, locus YNL233W, strain BNI4, hits give low values 1.03 | S. cerevisiae deletion strains, locus YNL250W, strain rad50, hits give low values 0.986 | S. cerevisiae deletion strains, locus YNL271C, strain bni1, hits give low values 0.995 | S. cerevisiae deletion strains, locus YNL298W, strain CLA4, hits give low values 1.02 | S. cerevisiae deletion strains, locus YNL307C, strain MCK1, hits give low values 0.987 | S. cerevisiae deletion strains, locus YNR052C, strain pop2, hits give low values 0.991 | S. cerevisiae deletion strains, locus YOL012C, strain htz1 0.714 | S. cerevisiae deletion strains, locus YOL147C, strain pex11, hits give low values 0.991 | S. cerevisiae deletion strains, locus YOR061W, strain CKA2, hits give low values 1.06 | S. cerevisiae deletion strains, locus YOR069W, strain VPS5, hits give low values 1.01 | S. cerevisiae deletion strains, locus YOR136W, strain idh2, hits give low values 1.01 | S. cerevisiae deletion strains, locus YOR144C, strain elg1, hits give low values 0.998 | S. cerevisiae deletion strains, locus YOR184W, strain ser1, hits give low values 1.05 | S. cerevisiae deletion strains, locus YOR316C, strain cot1, hits give low values 0.995 | [10] 1.07 | [11] 1.01 | S. cerevisiae deletion strains, locus YPR119W, strain clb2, hits give low values 0.994 | S. cerevisiae deletion strains, locus YPR141C, strain kar3, hits give low values 0.982 | S. cerevisiae deletion strains, locus YPR163C, strain tif3, hits give low values 0.998 | S. cerevisiae deletion strains, locus YPR167C, strain met16, hits give low values 0.993 | S. cerevisiae deletion strains, strain wtn01, hits give low values 1.01

CCOC(CN(c1ccc(F)cc1)S(=O)(=O)c1ccc(F)cc1F)OCC
inactive: S. cerevisiae deletion strains, locus YAL013W, strain DEP1, hits give low values 1 | [1] 1 | S. cerevisiae deletion strains, locus YCL061C, strain MRC1, hits give low values 1.01 | [2] 0.98 | S. cerevisiae deletion strains, locus YDL134C, strain PPH21, hits give low values 1.01 | S. cerevisiae deletion strains, locus YDR150W, strain NUM1, hits give low values 0.957 | S. cerevisiae deletion strains, locus YEL061C, strain CIN8, hits give low values 0.986 | S. cerevisiae deletion strains, locus YGR078C, strain PAC10, hits give low values 0.997 | S. cerevisiae deletion strains, locus YHR030C, strain SLT2, hits give low values 0.936 | S. cerevisiae deletion strains, locus YHR087W, strain rtc3, hits give low values 1.03 | [3] 0.989 | [4] 0.981 | [5] 0.96 | S. cerevisiae deletion strains, locus YLR058C, strain SHM2 (second series), hits give low values 0.996 | S. cerevisiae deletion strains, locus YLR085C, strain ARP6, hits give low values 1.01 | [6] 0.935 | S. cerevisiae deletion strains, locus YML094W, strain GIM5, hits give low values 0.999 | S. cerevisiae deletion strains, locus YMR219W, strain ESC1, hits give low values 0.994 | [7] 0.987 | [8] 0.731 | [9] 1.01 | S. cerevisiae deletion strains, locus YNL298W, strain CLA4 (second series), hits give low values 1.01 | S. cerevisiae deletion strains, locus YNL322C, strain KRE1, hits give low values 0.995 | S. cerevisiae deletion strains, locus YNR030W, strain Alg12, hits give low values 0.993 | S. cerevisiae deletion strains, locus YOL006C, strain TOP1, hits give low values 1.03 | [10] 1.04 | [11] 1 | S. cerevisiae deletion strains, locus YPR135W, strain CTF4, hits give low values 1.02 | S. cerevisiae strains, strain wild type, hits give low values 0.991
